Source: PubChem BioAssay
LANA DNA inh: inhibitors of KSHV C-LANA binding to DNA, primary screen, biochemical, fluorescence polarization, FAM-LBS DNA, MBP-C-LANA, single point | Kaposi's sarcoma herpesvirus LANA C-terminal domain (residues 932-1162) DNA binding | inhibition, % at 9 µM | actives 0.078% (n = 340,000) | AID 504423, 2011;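 active = highest replicate inhibition at or above 60% at 9 µM, even if other replicates fall short; inactive = all replicates below 60% inhibition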;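 also: 0% = neutral control wells and 100% = 4 µM acridine orange control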
Cardiac RTF inh: cardiac RTF calcium sensitivity inhibitors, primary screen, biochemical, IANBD-TnC fluorescence, EC70 calcium; IANBD-labeled cardiac RTF, Ca2+ fluorescence; Troponin I, cardiac muscle (Homo sapiens) + Troponin T, cardiac muscle (Homo sapiens) + …; AID 493244, 2011; inhibition, % at 7.15 µM; actives 0.12% (n = 340,000);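 active = inhibition above the mean inhibition of all tested compounds plus 3 SD, cut at about 17% in these data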;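 also: assay run at fixed EC70 calcium of 1.6 mM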
Keap1 Nrf2 FP: Keap1-Nrf2 protein-protein interaction inhibitors, primary screen, biochemical, fluorescence polarization, single point | Kelch-like ECH-associated protein 1 (Homo sapiens), Q14145 | Keap1 Kelch-Nrf2 peptide fluorescence polarization, 1536-well | inhibition, % at 9.4 µM | actives 0.15% (n = 340,000) | AID 504523, 2011; in the data active = inhibition above about 12%;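 also: human Keap1 Kelch domain with fluorescein labeled Nrf2 9mer peptide probe; 0% = neutral control wells and 100% = peptide positive control; higher means more block of Keap1 binding to Nrf2 peptide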
Target sequence (Q14145 whole entry, looked up, the tested form may be a part): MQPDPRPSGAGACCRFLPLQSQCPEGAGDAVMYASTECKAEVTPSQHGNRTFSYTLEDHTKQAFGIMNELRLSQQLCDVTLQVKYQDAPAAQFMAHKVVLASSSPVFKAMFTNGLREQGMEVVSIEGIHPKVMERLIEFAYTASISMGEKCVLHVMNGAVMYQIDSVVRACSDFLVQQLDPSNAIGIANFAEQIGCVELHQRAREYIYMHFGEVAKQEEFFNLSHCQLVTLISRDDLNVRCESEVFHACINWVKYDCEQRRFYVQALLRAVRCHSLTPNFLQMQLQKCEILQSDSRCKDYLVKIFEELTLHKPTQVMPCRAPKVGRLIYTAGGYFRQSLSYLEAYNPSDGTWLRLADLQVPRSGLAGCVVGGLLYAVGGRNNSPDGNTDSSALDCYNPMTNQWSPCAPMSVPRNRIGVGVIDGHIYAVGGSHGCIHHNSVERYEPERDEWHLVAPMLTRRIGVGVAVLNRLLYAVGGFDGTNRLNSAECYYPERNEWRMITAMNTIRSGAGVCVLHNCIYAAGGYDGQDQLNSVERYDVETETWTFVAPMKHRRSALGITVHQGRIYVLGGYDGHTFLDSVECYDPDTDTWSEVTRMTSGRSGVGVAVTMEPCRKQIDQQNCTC
cardiac RTF act: cardiac RTF calcium sensitivity activators, primary screen, biochemical, IANBD-TnC fluorescence, EC20 calcium; activation, % at 7.2 µM; actives 0.24% (n = 340,000); IANBD-labeled TnC RTF fluorescence at EC20 calcium; 0% EC20 calcium, 100% full calcium; AID 493008, 2010; Troponin I, cardiac muscle (Homo sapiens) + Troponin T, cardiac muscle (Homo sapiens) + …;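 active = activation above the mean over all tested compounds plus 3 SD, cut at about 30% in these data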;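 also: rise in fluorescence read as greater calcium sensitivity of cardiac thin filaments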
RTF inh confirm: cardiac RTF calcium sensitivity inhibitors, confirmation, biochemical, fluorescence readout. inhibition, % at 7.15 µM. AID 504635, 2011. shares compounds with Cardiac RTF inh. actives 8% (n = 360). reconstituted cardiac thin filaments; in the data active = inhibition above about 18%
* = called active by the depositor; . = no result given. The list is not random: actives were taken first. Their share in the collection is about 0.5%.

SMILES	LANA DNA inh	Cardiac RTF inh	Keap1 Nrf2 FP	cardiac RTF act	RTF inh confirm
CCCCn1c(SC(C)C(N)=O)nc2cc(C(=O)OC)ccc2c1=O (stereo unspecified)	0.2	-21.1	-3.7	-2.9	.
O=c1cc2c(=O)oc3cc(O)c(O)oc3c2c(O)c1O	112.2*	86.7*	-3.4	-51.0	68.1*
COc1cc(OC)c(C(=O)OCC(=O)N2CCOCC2)cc1OC	-1.2	-20.7	-1.5	1.7	.
Cc1ccc(CSc2nnc(SCC(=O)N/N=C/c3c[nH]c4ccccc34)s2)cc1	-0.6	23.1*	0.3	-7.5	2.6
O=c1cc(N2CCc3ccccc32)[nH]c(=O)n1-c1ccccc1Cl	-0.1	17.0*	2.3	-1.5	-3.4
CCCCn1c(SC(C)C(=O)NCC2CCCO2)nc2cc(C(=O)OC)ccc2c1=O (stereo unspecified)	-10.7	18.5*	2.2	-3.7	-4.5
Oc1ccc(-c2nc(-c3ccc(F)cc3)c(-c3ccncc3)[nH]2)cc1	-0.8	20.4*	-1.1	1.6	0.8
COc1cccc(/C=N/Nc2nc3ccccc3[nH]2)c1O	0.3	-1.3	-6.0	-4.9	.
CCN(CC)S(=O)(=O)c1cc(NS(=O)(=O)c2cccc(Cl)c2Cl)ccc1C	-2.9	47.4*	1.8	4.8	-1.0
COc1cc(CC(=O)O)ccc1O	0.1	17.6*	2.1	-1.1	-3.5
Cc1cccc(NC(=O)CCN2CCCC(C)C2)c1 (stereo unspecified)	0.7	59.0*	2.2	7.1	-4.6
COC(=O)N/N=C(\C)c1ccc(OC(F)F)cc1OC(F)F	-0.2	17.4*	4.7	0.8	-6.5
CCCOC(=O)c1ccc(NC(=O)c2c(Cl)ccc(Cl)c2OC)cc1	1.7	21.0*	3.3	-5.7	-2.1
O=C(O)/C=C/C(O)c1ccc(Cl)cc1 (stereo unspecified)	-0.2	18.4*	-2.1	-3.1	-4.8
O=C(O)COc1ccc(/C=N/NC(=O)c2ccc(-c3csc(Nc4ccc(Cl)cc4)n3)cc2)cc1	-0.4	34.3*	-2.9	-22.0	18.4*
CN1C=CC=C/C1=C1/N=C(c2ccccc2)OC1=O	0.2	-0.5	-0.6	9.7	.
COc1ccc(CNC(=O)CN2CCC(NC(=O)c3cccc(OC)c3)CC2)cc1	0.1	0.5	4.9	-4.7	.
COc1cccc(CNC(=O)Cn2c(=O)c3cccn3c3ccccc32)c1	1.5	-6.2	1.1	-3.4	.
O=C(NC1=NCCS1)c1cccc(S(=O)(=O)N2CCOCC2)c1	-0.7	-10.6	-4.5	-1.5	.
CN(c1ccccc1)S(=O)(=O)c1ccccc1Br	1.9	17.2*	-3.4	4.2	0.2
COc1ccccc1N(CC(=O)N/N=C/c1c(O)ccc2ccccc12)S(C)(=O)=O	0.9	25.7*	0.6	-5.8	11.0
COc1cccc(=O)c2c(C)n(-c3cc(C)cc(C)c3)c(C)c12	1.9	-3.1	-4.7	3.4	.
O=C(O)c1ccc(NS(=O)(=O)c2cccc(C(=O)Nc3cccc(C(=O)O)c3)c2)cc1	2.7	-19.3	2.0	3.9	.
N#CC1(NC(=O)CN2CCN(S(=O)(=O)c3ccccc3F)CC2)CCCC1	-2.6	-19.3	0.4	18.2	.
Cc1ccc(S(=O)(=O)Nc2ccc3c4c(cccc24)CC3)c(C)c1	-1.0	0.3	-1.4	1.0	.
SMILES	LANA DNA inh	Cardiac RTF inh	Keap1 Nrf2 FP	cardiac RTF act	RTF inh confirm
CCOC(=O)CNC(=O)Cn1cnc2c(nnn2-c2ccc(OC)cc2)c1=O	0.7	-0.6	-5.6	-1.5	.
Cn1cnc2nc[nH]c2c1=O	-0.7	-6.0	0.5	-4.3	.
CCc1cc(C(=O)N=Nc2c(O)[nH]c3ccc([N+](=O)[O-])cc23)c2ccccc2n1	-0.5	17.2*	-0.2	-3.9	-7.3
CCN1CCN(c2nc(-c3ccccc3)c3ccccc3n2)CC1	1.8	-16.2	-2.6	-4.4	.
COc1cccc(-n2c(C)c3c(OC)cccc(=O)c3c2C)c1	-0.6	25.3*	-0.3	1.1	-5.0
Cc1ccc(O)c(N=Cc2cc(Cc3ccccc3)cc([N+](=O)[O-])c2O)c1	-0.6	11.4	-0.5	-10.7	.
Cc1cccc(NC(=O)CN2CCCCCC2)c1	0.6	7.7	-4.0	1.1	.
Fc1ccc2cnc(CCO[C@H]3CCCCO3)cc2c1	0.5	-5.0	-4.5	-4.9	.
COc1ccc(NC(=O)CSc2nc(O)cc(=O)n2-c2ccccc2OC)cc1	2.8	-6.2	0.5	-0.9	.
CCN(CC)CCNC(=O)c1ccc(Sc2ccc(C)cc2)c(NC(C)=O)c1	-0.8	18.1*	-3.8	-0.5	-4.5
O=C(N/N=C/c1ccc(Br)s1)c1cccc([N+](=O)[O-])c1	0.6	17.6*	-1.7	2.1	-1.0
O=[N+]([O-])c1ccccc1S(=O)(=O)Nc1ccn(Cc2c(F)cccc2Cl)n1	0.6	-3.8	-0.6	5.7	.
Cc1cccc(NC(=O)CCN2CC(C)OC(C)C2)c1 (stereo unspecified)	0.4	-3.7	-6.1	5.6	.
COCCn1c(C)nnc1SCC(=O)NNC(=O)c1ccc(Cl)cc1	1.0	-13.7	0.1	0.2	.
COc1ccc(-c2nn(-c3ccccc3)cc2C(=O)NCCCn2ccnc2)cc1	-0.9	26.1*	1.0	-3.9	-7.8
Nc1nnc(SCC(=O)N2CCN(c3ccccc3)CC2)n1-c1ccccc1	0.9	17.7*	-8.1	-5.7	-2.2
O=C(NC(=S)Nn1cnnc1)c1cccc(Br)c1	0.2	18.8*	2.0	-2.7	-3.8
COC(=O)c1ccccc1-c1ccc(/C=N/NC(=O)c2cc3ccccc3o2)o1	2.1	7.4	-5.4	-6.2	.
Cc1cc(OC(C)C(=O)NCC(O)c2ccccc2)c2c(C)cc(=O)oc2c1 (stereo unspecified)	-0.8	-6.4	-3.9	-1.4	.
